Test results from PubChem BioAssay AID488777 (Sanford-Burnham Center for Chemical Genomics, 2010).
Where “and” joins values, the source holds several entries; their conditions need not be identical. Equal values may be shown once. Values without a mark were called inactive. Calls of active or inactive are those of the source. How the calls were made is not given here.

Assay: AlphaScreen signal interference by SUMOylation inhibitors, SAR follow-up, artefact control for SUMOylation inhibitor project, biochemical (AID 488777)
Conditions: purified counter-screen enzymes, TR-FRET, 60 min

| SMILES | IC50 |
| --- | --- |
| CCC[C@@H](Nc1ccccc1)C12C=CC(O1)C(C(=O)OC)=C2C(=O)OC (stereo partly drawn) | > 100 µM |
| CCCCn1c(NC(=O)c2ccc(OC)cc2)c(S(=O)(=O)c2ccc(C)cc2)c2nc3ccccc3nc21 | > 100 µM |
| CCCCn1c(NC(=O)c2ccc(Cl)cc2)c(C#N)c2nc3ccccc3nc21 | 54.4 µM (active) |
| CCCCn1c(NC(=O)c2ccc(F)cc2)c(C#N)c2nc3ccccc3nc21 | 65.3 µM (active) |
| COC(=O)C1=C(C(=O)O)C2C=CC1([C@@H](Cc1ccccc1)Nc1ccccc1)O2 (stereo partly drawn) | > 100 µM |
| CCCCn1c(NC(=O)c2ccco2)c(C#N)c2nc3ccccc3nc21 | > 100 µM |
| CCC[C@H](Nc1ccccc1)C12C=CC(O1)C(C(=O)OC)=C2C(=O)OC (stereo partly drawn) | > 100 µM |
| COC(=O)[C@@H]1C2CCC([C@@H](Cc3ccccc3)Nc3ccccc3)(O2)[C@@H]1C(=O)OC (stereo partly drawn) | > 100 µM |
| C=CCn1c(NC(=O)c2ccccc2Cl)c(C#N)c2nc3ccccc3nc21 | > 100 µM |
| COC(=O)C1=C(C(=O)OC)C2([C@@H](Cc3ccc(C)cc3)Nc3ccccc3)C=CC1O2 (stereo partly drawn) | > 100 µM |
| C=C[C@H](Nc1ccccc1)C12C=CC(O1)C(C(=O)OC)=C2C(=O)OC (stereo partly drawn) | > 100 µM |
| CCCCn1c(NC(C)=O)c(C#N)c2nc3ccccc3nc21 | > 100 µM |
| COC(=O)C1=C(C(=O)OC)C2([C@H](Cc3ccc(C)cc3)Nc3ccccc3)C=CC1O2 (stereo partly drawn) | > 100 µM |
| CCCCn1c(NC(=O)c2ccccc2)c(S(=O)(=O)c2ccc(C)cc2)c2nc3ccccc3nc21 | > 100 µM |
| CCCC1=NN(c2ccc(C(=O)O)cc2)C(=O)/C1=C/c1ccc(OCc2ccccc2)c(OC)c1 | > 100 µM |
| c1ccc(CC(Nc2ccccc2)c2ccco2)cc1 (stereo not drawn) | > 100 µM |
| COC(=O)C1=C(C(=O)OC)C2([C@@H](Cc3ccc(OC)cc3)Nc3ccccc3)C=CC1O2 (stereo partly drawn) | > 100 µM |

| SMILES | IC50 |
| --- | --- |
| CCCCn1c(NC(=O)c2ccc(F)cc2)c(S(=O)(=O)c2ccc(C)cc2)c2nc3ccccc3nc21 | > 100 µM |
| C=C[C@@H](Nc1ccccc1)C12C=CC(O1)C(C(=O)OC)=C2C(=O)OC (stereo partly drawn) | > 100 µM |
| CCCC1=NN(c2ccccc2)C(=O)/C1=C/c1ccc(OCc2ccc(C(=O)OC)cc2)cc1 | > 100 µM |
| COC(=O)C1=C(C(=O)OC)C2(C(Cc3ccc(F)cc3)Nc3ccccc3)C=CC1O2 (stereo not drawn) | > 100 µM |
| CCCCn1c(NC(=O)c2ccccc2Cl)c(C#N)c2nc3ccccc3nc21 | > 100 µM |
| CCCCn1c(N)c(C#N)c2nc3ccccc3nc21 | > 100 µM |
| N#Cc1c(NC(=O)c2ccccc2Cl)n(Cc2ccccc2)c2nc3ccccc3nc12 | > 100 µM |
| CCCCn1c(N)c(S(=O)(=O)c2ccc(C)cc2)c2nc3ccccc3nc21 | > 100 µM |
| CCCCn1c(NC(=O)c2ccccc2)c(C#N)c2nc3ccccc3nc21 | 65.2 µM (active) and 91.7 µM (active) |
| CCCCn1c(NC(=O)c2ccccc2Cl)c(S(=O)(=O)c2ccccc2)c2nc3ccccc3nc21 | > 100 µM |
| COC(=O)C=C(NC(CO)(CO)CO)C(=O)OC | > 100 µM |
| CCCCn1c(NC(=O)C2CCCCC2)c(C#N)c2nc3ccccc3nc21 | > 100 µM |
| CCCC1=NN(c2ccc(C(=O)O)cc2)C(=O)/C1=C/c1ccc(O)cc1 | > 100 µM |
| COC(=O)C1=C(C(=O)OC)C2(C(Cc3ccc(OC(F)(F)F)cc3)Nc3ccccc3)C=CC1O2 (stereo not drawn) | > 100 µM |
| CCCCn1c(NC(=O)c2cccc(Cl)c2)c(C#N)c2nc3ccccc3nc21 | > 100 µM |
| CCCC1=NN(c2ccc(C(=O)O)cc2)C(=O)/C1=C/c1ccc(OCc2ccccc2)cc1 | 16.4 µM (active) |
